The experiment relates to Plasmodium falciparum NF54. Nature of the experiment: growth inhibition relative to untreated control; higher = more inhibition. The settings on record: 72 h. The procedure, abridged: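 P. falciparum NF54 ring stages (1% hematocrit, 1% parasitemia, 100 μL/well in 96-well half-area dark plates) were exposed for 72 h at 37 °C to single 5 μM or 1 μM doses of Pathogen Box compounds. The medium was minimal RPMI or minimal RPMI plus chorismate end-products (2.2 μM folate, 7.3 μM pABA, 7.3 μM pHBA, 111 μM tyrosine, 90 μM phenylalanine, tryptophan). Growth inhibition was read by SYBR Green, normalised to untreated controls, with uninfected erythrocytes as background.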

Setting [1] is: 1 µM, MM + chorismate end-products (CM screening medium).
The mark [2] stands for this setting: 5 µM, MM + chorismate end-products (CM screening medium).

Some results are limits rather than exact numbers.

From the supplement of paper PMC6763611 come the findings set out here.

Consider `CC1(C)OB(O)c2ccc(C3=NOC(c4cc(Cl)c(F)c(Cl)c4)(C(F)(F)F)C3)cc21` (stereo unspecified), for which the growth inhibition under setting [1] is 53.3%; the growth inhibition (1 µM, minimal medium (MM)) amounted to 48.1%; the growth inhibition under setting [2] was found to be 53.9%; the growth inhibition (5 µM, minimal medium (MM)) was 11.9%.
Turning to `Cc1cc(C2=NOC(c3cc(Cl)c(F)c(Cl)c3)(C(F)(F)F)C2)ccc1C(=O)NCc1ccc2c(c1)C(C)(C)OB2O` (stereo unspecified), the growth inhibition is 19.4% under setting [1]; below 0% (1 µM, minimal medium (MM)); 40.8% under setting [2]; 10.9% (5 µM, minimal medium (MM)).
For `Cc1nn(Cc2ccccc2)c(Cl)c1C(=O)NC1CCCCCC1`, the growth inhibition by setting is: under setting [1], 16.8%; (1 µM, minimal medium (MM)) below 0%; under setting [2], below 0%; (5 µM, minimal medium (MM)) below 0%.
As for `CO/C=C(/C(=O)OC)c1ccccc1Oc1cc(Oc2ccccc2C#N)ncn1`, the growth inhibition is 96% under setting [1]; 94.7% (1 µM, minimal medium (MM)); 90.4% under setting [2]; 92.2% (5 µM, minimal medium (MM)).
As to `CO/N=C(\C(=O)OC)c1ccccc1CO/N=C(\C)c1cccc(C(F)(F)F)c1`, the growth inhibition under setting [1] was determined as 98%; the growth inhibition (1 µM, minimal medium (MM)) was 96.6%; the growth inhibition under setting [2] is 91.5%; the growth inhibition (5 µM, minimal medium (MM)) worked out at 91.8%.
In the case of `Cc1nn(C)c(C)c1NS(=O)(=O)c1c(Cl)cc(-c2ccnc(N3CCNCC3)c2)cc1Cl`, the growth inhibition came to 55.7% under setting [1]; 79.5% (1 µM, minimal medium (MM)); 84.1% under setting [2]; 89.6% (5 µM, minimal medium (MM)).
For `CCc1nn(C)c(C(=O)NCc2ccc(Oc3ccc(C)cc3)cc2)c1Cl`, the growth inhibition reads like this: under setting [1], below 0%; (1 µM, minimal medium (MM)) 3.68%; under setting [2], below 0%; (5 µM, minimal medium (MM)) below 0%.
For `CO[C@@H]1CN(c2ccc(C#CC3(O)CN4CCC3CC4)c(Cc3ccccc3)n2)C[C@H]1O` (stereo partly specified), the growth inhibition under setting [1] was 33.3%; the growth inhibition (1 µM, minimal medium (MM)) is below 0%; the growth inhibition under setting [2] came to 42.8%; the growth inhibition (5 µM, minimal medium (MM)) is 9.06%.
For `O=C1O[C@@H](COc2ccon2)CN1c1cc(F)c(C2=CCN(Cc3ccccc3)CC2)c(F)c1`, the growth inhibition runs as follows: under setting [1], 13.6%; (1 µM, minimal medium (MM)) below 0%; under setting [2], 54.4%; (5 µM, minimal medium (MM)) 28.6%.
On the same counts, the results for `CC(C)(C)C(O)C(Oc1ccc(-c2ccccc2)cc1)n1cncn1` (stereo unspecified) are 46.2%, 5.38%, below 0% and below 0%.
For `Cc1cccc(C(=O)Nc2ccnc(N(C)C3CCN(CC(C)C)CC3)c2)c1` the same measures were above 100%, 61.7%, 94.8% and 92.4%.
On the same counts, the results for `CC1COC(Cn2cncn2)(c2ccc(Oc3ccc(Cl)cc3)cc2Cl)O1` (stereo unspecified) are 22%, 38.1%, 67.8% and 33.6%.
For `Nc1c2c(nc3sc4c(c13)CCCC4)CCCC2`, the growth inhibition was determined as 2.72% under setting [1]; 13.8% (1 µM, minimal medium (MM)); 52.3% under setting [2]; 13.1% (5 µM, minimal medium (MM)).
For `O=C1O[C@@H](CO)CN1c1cc(F)c(C2=CCN(Cc3ccccc3)CC2)c(F)c1` the same measures were 19.3%, 23.4%, 45% and 49.9%.
